Records with an inconclusive call do not appear. Calls of active or inactive are those of the source. Rule for the calls: active = hit-call score of the fitted dose curve at least 0.9, where 1 is the maximum; inconclusive = response in the unintended direction; inactive = score below 0.9.

The assay in a line: CCTE_Harrill_HTTr_CellCount_MCF7: CCTE's Cell Proliferation Assessment for the High-Throughput Transcriptomics (HTTr) Platform, Harrill Lab (AID 2284012).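 Note: intended direction is loss of nuclei count meaning fewer cells.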 The text has this:
This is a cell-based assay that evaluates cell viability and cell growth using high content imaging to count the number of Hoechst-labeled nuclei that are present in an assay well in 384-well format.This is a cell-based assay that evaluates cell viability and cell growth in MCF-7 cells. This was part of a full screening experiment. High content imaging is used to count the number of Hoechst-labeled nuclei that are present in an assay well in 384-well format.The assay component endpoint CCTE_Harrill_HTTr_CellCount_MCF7 was analyzed with bidirectional fitting relation to DMSO as the negative control and baseline of activity. Using a type of viability reporter, loss-of-signal activity can be used to understand changes in cell count. To generalize the intended target to other relatable targets, this assay endpoint is annotated to cell cycle, where the subfamily is cell count.
Chemicals were tested in MCF7 cells in an eight point dilution series with a six hour exposure duration.
`CCn1cc(C(=O)O)c(=O)c2cc3c(cc21)OCO3`: the compound was classed as inactive. As to `c1ccc(CNc2ncnc3nc[nH]c23)cc1`, the outcome was inactive. On to `CC1Cc2ccccc2N1NC(=O)c1ccc(Cl)c(S(N)(=O)=O)c1` (stereo not given), for which the compound was classed as inactive. The result for `Cc1nc(C)c(C)nc1C` reads “inactive”; that for `CC/C=C\CCO`, “inactive”; that for `CNCCC(Oc1ccc(C(F)(F)F)cc1)c1ccccc1` (stereo not given), “inactive”. As to `O=c1n(CCCN2CCN(c3cccc(Cl)c3)CC2)nc2ccccn12`, the compound was called inactive. As for `O=C(O)c1cc(=O)c2c(OCC(O)COc3cccc4oc(C(=O)O)cc(=O)c34)cccc2o1`, the outcome was inactive. As for `CCCCCCCCCCCCCC`, the compound was called inactive. For the compound `OCCCC1CCCCC1`, the compound was called inactive. On to `CC(=O)NCCCS(=O)(=O)O`, for which the result was inactive.

As for `C[C@@H]1CN(c2c(F)c(N)c3c(=O)c(C(=O)O)cn(C4CC4)c3c2F)C[C@H](C)N1`, the outcome was inactive.

For the compound `CC(=O)O[C@]1(C(C)=O)CC[C@H]2[C@@H]3C=C(C)C4=CC(=O)CC[C@]4(C)[C@H]3CC[C@@]21C`, the result was inactive. For `O=C(OOC(=O)c1ccccc1)c1ccccc1`, the compound was called inactive. As for `O=C(Oc1ccccc1)c1ccccc1`, the compound was called inactive. Consider `CCCc1c(OCCCCc2nn[nH]n2)ccc(C(C)=O)c1O`, for which the compound was called inactive. Consider `O=C(O)c1cc(Cl)cc(Cl)c1O`, for which the outcome was inactive. For the compound `Cc1cnc(C(=O)NCCc2ccc(S(=O)(=O)NC(=O)NC3CCCCC3)cc2)cn1`, the compound was classed as inactive. Consider `Cc1cc(C)c(C=C2C(=O)Nc3ccccc32)[nH]1`, for which the outcome was inactive. As for `C=C(C)C1CCC(C)(O)CC1` (stereo not given), the result was inactive. With `c1ccc([C@H]2CN3CCSC3=N2)cc1`, the compound was classed as inactive. The result for `O=C(C1CCCCC1)N1CC(=O)N2CCc3ccccc3C2C1` (stereo not given) reads “inactive”; that for `N#CCC(=O)O`, “inactive”. For the compound `CNC(=C[N+](=O)[O-])NCCSCc1csc(CN(C)C)n1`, the compound was classed as inactive.

As to `O=C(O)/C=C/C(=O)O`, the compound was classed as inactive.

For `Oc1ccc(Cl)cc1C1CCCC1`, the compound was called inactive.

In the case of `c1ccc2cc3c4ccccc4c4ccccc4c3cc2c1`, the compound was called inactive. `CC(=O)CCCCn1c(=O)c2c(ncn2C)n(C)c1=O`: the result was inactive.

Turning to `COc1ccc(CCN(C)CCCC(C#N)(c2ccc(OC)c(OC)c2)C(C)C)cc1OC` (stereo not given), the call was inactive. Regarding `CC(C(=O)O)c1ccc(-c2ccccc2)c(F)c1` (stereo not given), the outcome was inactive. `O=C1Nc2ccc(Cl)cc2[C@@](C#CC2CC2)(C(F)(F)F)O1`: the call was inactive. Turning to `O=[N+]([O-])c1ccc2c(c1)Cc1ccccc1-2`, the compound was called inactive.

Take `Cc1c(N(C)CS(=O)(=O)O)c(=O)n(-c2ccccc2)n1C`: the result was inactive. The result for `O=C(O)/C=C\C(=O)O` reads “inactive”; that for `Cc1ccnc(N)c1`, “inactive”. For `NC(N)=Nc1nc(CSCCC(N)=NS(N)(=O)=O)cs1`, the compound was called inactive. For the compound `CCCCC(CC)COC(=O)C=Cc1ccc(OC)cc1` (stereo not given), the outcome was inactive. The same measure for `CCCCC(=O)O[C@]1(C(=O)CO)[C@@H](C)C[C@H]2[C@@H]3CCC4=CC(=O)C=C[C@]4(C)[C@@]3(F)[C@@H](O)C[C@@]21C`: “inactive”; for `Cc1ccc(C(C)NC(=O)[C@@H](NC(=O)OC(C)C)C(C)C)cc1` (stereo not given in full): “inactive”. As to `Cc1nc(-c2ccc(OCC(C)C)c(C#N)c2)sc1C(=O)O`, the call was inactive.

(Values after PubChem BioAssay (EPA / NIEHS).)
